The values below come from PubChem BioAssay (NCATS).

Results filed as inconclusive are left out. Unmarked numbers belong to inactive results. Calls come from the whole dose curve; as a rule, active = well fitted inhibition curve with a large enough effect; inconclusive = small, poorly fitted or top-dose-only effect; inactive = flat fitted curve, though single readings scatter.
% is set by controls: 0 for no effect and ±100 for the full control effect.

One assay can be described thus: Drug repurposing screens with cells derived from glioblastoma tumor samples (AID 1345199). Note: nearly all actives have a fitted effect of over 40% in size. The conditions noted are these: GBM patient neurospheres viability, ATP luminescence, 48 h; at 45.9 µM (top of the series); tumour line D. The procedure, abridged: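 Primary testing used CD133+ neurospheres from four GBM patients, seven concentrations, 48 h exposure and ATP-based viability; confirmation added three slower-growing patient lines.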
Consider `CC(=O)N[C@H]1[C@H]([C@H](O)[C@H](O)CO)OC(C(=O)O)=C[C@@H]1N=C(N)N`, for which the activity, negative = cell killing was -2.37%.

`CC(C)CCCC(C)CCCC(C)CCCCC(C)CCCC(C)CCCC(C)C` (centres undefined): the activity, negative = cell killing is 2.23%.

As for `NC(=O)CC[C@@H](N)C(=O)O`, the activity, negative = cell killing is 12.3%.

As for `COC(=O)N/N=C/c1c[n+]([O-])c2ccccc2[n+]1[O-]`, the activity, negative = cell killing is -10.1%.

`O=C(O)c1ccccc1C(=O)Nc1ccc(S(=O)(=O)Nc2nccs2)cc1`: the activity, negative = cell killing is -3.34%.

Regarding `COc1cc(O)cc(O)c1`, the activity, negative = cell killing is -4.84%.

As to `C[C@@H]1O[C@@H](OC[C@H]2O[C@@H](Oc3c(-c4ccc(O)c(O)c4)oc4cc(O)cc(O)c4c3=O)[C@H](O)[C@@H](O)[C@@H]2O)[C@H](O)[C@H](O)[C@H]1O`, the activity, negative = cell killing was 3.42%.

Regarding `CCN(CC)S(=O)(=O)c1ccc(C(=O)O)cc1`, the activity, negative = cell killing is -3.35%.

With `Cc1c(Cn2ccnc2)c2ccccc2n1CCC(=O)O`, the activity, negative = cell killing was -4.06%.

Regarding `CN1C(C)(C)CCCC1(C)C`, the activity, negative = cell killing is 3.96%.

Consider `CC1(C)S[C@@H]2[C@H](NC(=O)C(C(=O)O)c3ccccc3)C(=O)N2[C@H]1C(=O)O` (some centres undefined), for which the activity, negative = cell killing was -6.27%.

As for `CN[C@@H]1[C@@H](O)[C@@H](O[C@@H]2[C@H](O)[C@H](O[C@H]3OC(CN)=CC[C@H]3N)[C@@H](N)C[C@H]2N)OCC1(C)O` (some centres undefined), the activity, negative = cell killing was 7.79%.

In the case of `C/C=C1\[C@H]2C=C(C)C[C@]1(N)c1ccc(=O)[nH]c1C2`, the activity, negative = cell killing is -6.44%.

Still in this assay, the particulars now being: GBM patient neurospheres viability, ATP luminescence, 48 h; at 46 µM (top of the series); tumour line A.
As to `CN1CC(=O)NC1=N`, the activity, negative = cell killing is -16.7%.

As to `Cn1c(=O)c2c(ncn2CCO)n(C)c1=O`, the activity, negative = cell killing is -29%.

In the case of `OCc1ccc(Cl)cc1Cl`, the activity, negative = cell killing was -3.28%.

Take `CC(=O)N1C[C@H](O)C[C@H]1C(=O)O`: the activity, negative = cell killing is -19.6%.

As for `CC(=O)NCc1c(I)c(NC(C)=O)c(I)c(C(=O)O)c1I`, the activity, negative = cell killing is -20.1%.

Regarding `Cc1c(C)c2c(c(C)c1OC(=O)c1cccnc1)CC[C@@](C)(CCC[C@H](C)CCC[C@H](C)CCCC(C)C)O2`, the activity, negative = cell killing was -9.82%.

Take `NC(=O)NS(=O)(=O)c1ccc(N)cc1`: the activity, negative = cell killing was -3.84%.

Regarding `O=C(O)c1cc(=O)c2ccccc2o1`, the activity, negative = cell killing was -22.8%.

For `CN1C(=O)CC(c2ccccc2)C1=O` (centres undefined), the activity, negative = cell killing is 1.73%.

On to `COc1nccnc1NS(=O)(=O)c1ccc(N)cc1`, for which the activity, negative = cell killing was -24.3%.

Consider `CC(=O)N[C@@H](CC(C)C)C(=O)O`, for which the activity, negative = cell killing was -21.1%.

In the case of `COc1ccc(-c2cc(=O)c3c(O)cc(O[C@@H]4O[C@H](CO[C@@H]5O[C@@H](C)[C@H](O)[C@@H](O)[C@H]5O)[C@@H](O)[C@H](O)[C@H]4O)cc3o2)cc1O`, the activity, negative = cell killing was -29.8%.

`Cc1c(I)c(=O)n(-c2ccccc2)n1C`: the activity, negative = cell killing is -24.2%.

Turning to `O=C(O)CCC(=O)O`, the activity, negative = cell killing is -19%.

For `CC(=O)N[C@H]1[C@H]([C@H](O)[C@H](O)CO)OC(C(=O)O)=C[C@@H]1N=C(N)N`, the activity, negative = cell killing is -22.1%.

Regarding `CC(C)CCCC(C)CCCC(C)CCCCC(C)CCCC(C)CCCC(C)C` (centres undefined), the activity, negative = cell killing is -12.7%.

Regarding `NC(=O)CC[C@@H](N)C(=O)O`, the activity, negative = cell killing is 4.73%.

As for `COC(=O)N/N=C/c1c[n+]([O-])c2ccccc2[n+]1[O-]`, the activity, negative = cell killing is -9.78%.

On to `O=C(O)c1ccccc1C(=O)Nc1ccc(S(=O)(=O)Nc2nccs2)cc1`, for which the activity, negative = cell killing is -31.1%.

For `COc1cc(O)cc(O)c1`, the activity, negative = cell killing was -38.5%.

For the compound `C[C@@H]1O[C@@H](OC[C@H]2O[C@@H](Oc3c(-c4ccc(O)c(O)c4)oc4cc(O)cc(O)c4c3=O)[C@H](O)[C@@H](O)[C@@H]2O)[C@H](O)[C@H](O)[C@H]1O`, the activity, negative = cell killing is -16.5%.

For `CCN(CC)S(=O)(=O)c1ccc(C(=O)O)cc1`, the activity, negative = cell killing was -16.8%.

As for `Cc1c(Cn2ccnc2)c2ccccc2n1CCC(=O)O`, the activity, negative = cell killing is -28%.

With `CN1C(C)(C)CCCC1(C)C`, the activity, negative = cell killing is -29.4%.

In the case of `CC1(C)S[C@@H]2[C@H](NC(=O)C(C(=O)O)c3ccccc3)C(=O)N2[C@H]1C(=O)O` (some centres undefined), the activity, negative = cell killing was -8.84%.

For the compound `CN[C@@H]1[C@@H](O)[C@@H](O[C@@H]2[C@H](O)[C@H](O[C@H]3OC(CN)=CC[C@H]3N)[C@@H](N)C[C@H]2N)OCC1(C)O` (some centres undefined), the activity, negative = cell killing was -24.3%.

As for `C/C=C1\[C@H]2C=C(C)C[C@]1(N)c1ccc(=O)[nH]c1C2`, the activity, negative = cell killing is -18.8%.

Staying with this assay, now noted: GBM patient neurospheres viability, ATP luminescence, 48 h; at 46.1 µM (top of the series); tumour line C.
Regarding `CC[C@]12CCCN3CCc4c(n(c5ccccc45)[C@@](O)(C(=O)OC)C1)[C@@H]32`, the activity, negative = cell killing was -21.5%.

For the compound `CN1CC(=O)NC1=N`, the activity, negative = cell killing is -13.9%.

Take `O=C(/C=C/c1ccc(O)c(O)c1)O[C@@H]1C[C@@](OC(=O)/C=C/c2ccc(O)c(O)c2)(C(=O)O)C[C@@H](O)[C@@H]1O`: the activity, negative = cell killing is -11.7%.

As to `Cn1c(=O)c2c(ncn2CCO)n(C)c1=O`, the activity, negative = cell killing was -21.7%.

Turning to `OCc1ccc(Cl)cc1Cl`, the activity, negative = cell killing was 6.97%.

Consider `CC(=O)N1C[C@H](O)C[C@H]1C(=O)O`, for which the activity, negative = cell killing was -5.75%.

Regarding `CC(=O)NCc1c(I)c(NC(C)=O)c(I)c(C(=O)O)c1I`, the activity, negative = cell killing was -11.1%.

On to `Cc1c(C)c2c(c(C)c1OC(=O)c1cccnc1)CC[C@@](C)(CCC[C@H](C)CCC[C@H](C)CCCC(C)C)O2`, for which the activity, negative = cell killing is -12.2%.

For `NC(=O)NS(=O)(=O)c1ccc(N)cc1`, the activity, negative = cell killing is 3.57%.

For the compound `O=C(O)c1cc(=O)c2ccccc2o1`, the activity, negative = cell killing was -14.3%.

As to `CN1C(=O)CC(c2ccccc2)C1=O` (centres undefined), the activity, negative = cell killing was -11.6%.

As for `COc1nccnc1NS(=O)(=O)c1ccc(N)cc1`, the activity, negative = cell killing was -3.06%.

In the case of `CC(=O)N[C@@H](CC(C)C)C(=O)O`, the activity, negative = cell killing was -11.2%.

Regarding `COc1ccc(-c2cc(=O)c3c(O)cc(O[C@@H]4O[C@H](CO[C@@H]5O[C@@H](C)[C@H](O)[C@@H](O)[C@H]5O)[C@@H](O)[C@H](O)[C@H]4O)cc3o2)cc1O`, the activity, negative = cell killing was 3.81%.

Consider `Cc1c(I)c(=O)n(-c2ccccc2)n1C`, for which the activity, negative = cell killing was 3.68%.

As for `O=C(O)CCC(=O)O`, the activity, negative = cell killing was 36.7%.

For the compound `CC(=O)N[C@H]1[C@H]([C@H](O)[C@H](O)CO)OC(C(=O)O)=C[C@@H]1N=C(N)N`, the activity, negative = cell killing was -20.3%.

As for `CC(C)CCCC(C)CCCC(C)CCCCC(C)CCCC(C)CCCC(C)C` (centres undefined), the activity, negative = cell killing was 8.73%.

As for `NC(=O)CC[C@@H](N)C(=O)O`, the activity, negative = cell killing is 1.46%.

Regarding `COC(=O)N/N=C/c1c[n+]([O-])c2ccccc2[n+]1[O-]`, the activity, negative = cell killing was 2.7%.

On to `O=C(O)c1ccccc1C(=O)Nc1ccc(S(=O)(=O)Nc2nccs2)cc1`, for which the activity, negative = cell killing is 1.95%.

With `COc1cc(O)cc(O)c1`, the activity, negative = cell killing is -3.31%.

Take `C[C@@H]1O[C@@H](OC[C@H]2O[C@@H](Oc3c(-c4ccc(O)c(O)c4)oc4cc(O)cc(O)c4c3=O)[C@H](O)[C@@H](O)[C@@H]2O)[C@H](O)[C@H](O)[C@H]1O`: the activity, negative = cell killing is -1.98%.

Take `CCN(CC)S(=O)(=O)c1ccc(C(=O)O)cc1`: the activity, negative = cell killing was -15.2%.

On to `Cc1c(Cn2ccnc2)c2ccccc2n1CCC(=O)O`, for which the activity, negative = cell killing was -6.27%.

Turning to `CN1C(C)(C)CCCC1(C)C`, the activity, negative = cell killing is -8.74%.

As to `CC1(C)S[C@@H]2[C@H](NC(=O)C(C(=O)O)c3ccccc3)C(=O)N2[C@H]1C(=O)O` (some centres undefined), the activity, negative = cell killing is 7.57%.

Turning to `CN[C@@H]1[C@@H](O)[C@@H](O[C@@H]2[C@H](O)[C@H](O[C@H]3OC(CN)=CC[C@H]3N)[C@@H](N)C[C@H]2N)OCC1(C)O` (some centres undefined), the activity, negative = cell killing was -7.7%.

On to `C/C=C1\[C@H]2C=C(C)C[C@]1(N)c1ccc(=O)[nH]c1C2`, for which the activity, negative = cell killing is 3.14%.
